High-throughput results (PubChem BioAssay)
Compounds with a hit are over-represented: about 0.77% of the library has one in this group of screens.
RecA intein inh: blocks M. tuberculosis RecA intein splicing | 290,000 tested, 0.75% active | cell-free RecA intein splicing, fluorescence | inhibition, % (no concentration beside the values); in the data active = inhibition above about 30%;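 also: 0% = vehicle wells and 100% = reference inhibitor control wells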
Mtb RmlCD inh: inhibitors of Mycobacterium tuberculosis RmlC and RmlD coupled enzymes. RmlC+RmlD coupled enzyme assay, percent inhibition; primary screen in compound mixtures. inhibition, % at 3.6 µM. 160,000 tested, 0.03% active. AID 1533; in the data active = inhibition mostly above about 34%, no sharp cut-off
The depositor's hits bear a star; i = inactive; · = no result shown.

SMILES	RecA intein inh	Mtb RmlCD inh
C#Cc1cccc(C(=O)N2CCCC(C(=O)c3ccc(OC)cc3C)C2)c1 (stereo not given)	4.5	·
O=C(O)COc1ccccc1C(Nc1cccnc1)c1cc(Cl)c2cccnc2c1O (stereo not given)	40.9*	-10.6
CCC(C)Nc1nc(Cl)nc(N(C#N)CN2C(=O)c3ccccc3S2(=O)=O)n1 (stereo not given)	36.7*	-7.4
O=C(Nc1nc2ccsc2c(=O)s1)c1ccc(Cl)cc1	-3.4	17.9
CCC(CC(C)(C)O)C(=O)NNC(=S)Nc1ccccc1 (stereo not given)	-0.8	5.9
CC1(C)Cc2c(c(-c3ccco3)[nH]c(=O)c2C#N)CS1	-23.1	-0.5
CN(C)c1cc[n+](CC(=O)Nc2ccc(Cl)cc2)cc1	-6.4	·
O=C(CSc1nnc(CNC(=O)c2c(F)cccc2F)o1)NCC1CCCO1 (stereo not given)	-3.3	·
Cc1ccccc1-n1c(-c2ccc([N+](=O)[O-])cc2)nc2ccccc2c1=O	5.6	·
Cc1nn(-c2ccccc2)c2c1C(c1ccc(Br)s1)C(C#N)=C(N)O2 (stereo not given)	·	19.7
CCN(CC)CCCNC1=C(Cl)C(=O)c2ccccc2C1=O	13.9	-5.5
O=C(NCc1ccncc1)C(=O)NCC1OCCN1S(=O)(=O)c1ccc(Cl)cc1 (stereo not given)	-0.3	·
COc1ccccc1C(=O)NCC(=O)N/N=C/c1cn[nH]c1-c1ccccc1	-1.7	7.6
CCCOc1ccc(N)cc1N	30.3*	·
COc1ccc(NC(=O)CSc2nc3c(cc2C#N)CN(C)CC3)cc1	-1.1	5.3
CC(NC(=O)C(=O)N1CCCCC1)C(c1cccs1)N1CCN(Cc2ccccc2)CC1 (stereo not given)	-0.4	·
COc1ccnc(Nc2cccc(C)c2)c1C#N	0.3	-5.0
COC(=O)c1cc2oc(C)cc2n1CC(=O)Nc1ccc(OC)c(OC)c1OC	·	-5.2
COC(=O)Cc1cc(=O)n(-c2ccccc2)[nH]1	50.0*	-9.5
COc1ccc(S(=O)(=O)N2CCN(C/C=C/c3ccccc3)CC2)cc1F	7.0	·
COC(=O)Cc1c(C)c2ccc(OC(=O)c3ccco3)cc2oc1=O	-0.1	83.0*
COc1cccc(N2CCc3c(C)nc4ccc(Cl)cc4c32)c1	-1.8	·
Cc1cccn2c(=O)c3cc(C(=O)NCC4CCCO4)c(=N)n(CCN4CCOCC4)c3nc12 (stereo not given)	i	·
COc1ccc(CNC(=O)Cn2ccc([N+](=O)[O-])n2)cc1OC	-0.3	·
CCCCCCCCn1ccc(=N)cc1	0.4	-9.2
SMILES	RecA intein inh	Mtb RmlCD inh
Cc1nn(CCC(=O)O)c2nc(-c3cccnc3)cc(C(F)(F)F)c12	-0.2	2.0
COc1ccc(Br)cc1[C@H]1[C@@H]2C=CCC[C@@]2(C)C(=O)N1Cc1ccccc1	31.9*	·
COc1ccc(C)cc1NC(=O)CN(C)S(=O)(=O)c1ccc2c(c1)CC(C)N2C(C)=O (stereo not given)	-2.8	·
O=C1C(Cl)=C(N2CCN(Cc3ccccc3)CC2)C(=O)N1c1ccccc1	7.7	15.0
COC(=O)c1cc2nc(-c3ccccc3)cc(C)n2n1	·	6.9
CC(=O)c1ccc(NC(=O)CN(C)CC(=O)Nc2cccc(F)c2)cc1	-0.7	28.2
O=[N+]([O-])c1ccc(N2CCOCC2)c2ccncc12	30.1*	7.3
COc1ccccc1NC(=O)CSc1nc2c(sc3ccccc32)c(=O)n1CCN(C)C	35.4*	-0.7
O=C(CCC(=O)N1CCN(Cc2ccc(F)cc2)CC1)Nc1nnc(C(F)(F)F)s1	0.1	·
O=C1C(Nc2ccccc2)=C(N2CCCCC2)C(=O)c2ccccc21	46.0*	-4.2
Cc1ccc(C(=O)NCC(c2ccco2)N2CCc3ccccc3C2)cc1C (stereo not given)	13.2	·
Cc1ccc(-c2csc(NC(=O)CSC3=NCCS3)n2)cc1	58.5*	·
CNC(=O)NC(=O)C(C)OC(=O)c1oc2ccccc2c1CSc1ccc(Cl)cc1 (stereo not given)	0.4	3.9
COc1cccc(OCC(=O)N(C)Cc2nc(-c3cccc(C)c3)no2)c1	-0.2	·
CCO/C=C1/C(=O)N(c2ccc(OC)cc2)C(=O)c2ccccc21	2.6	5.5
CC(C)C[C@H](NC(=O)[C@@H](Cc1ccccc1)n1c(=O)[nH]c2ccccc2c1=O)C(=O)N[C@@H](Cc1ccccc1)C(=O)O	11.4	·
Cc1ccc(C=C2C(Cl)=C(Cl)C(Cl)=C2Cl)cc1	31.0*	0.3
O=C(NC1(O)C(=O)c2ccccc2C1=O)c1ccc(C(F)(F)F)cc1	7.1	-1.6
O=C(NCCCNC(=O)c1ccc(Cl)cc1Cl)c1ccccn1	-3.3	·
C/C(CC(=O)NCc1ccco1)=N\NC(=O)c1ccc([N+](=O)[O-])cc1Cl	69.5*	·
N#Cc1ncc(-c2ccc3c(c2)OCCOCCOCCOCCO3)nc1C#N	35.6*	-7.2
CC(C)(C)NC(=O)Cn1nnc(-c2cccs2)n1	-7.4	-3.5
Cc1nn(CCc2nn[nH]n2)c2nc(-c3ccc(C4CCCCC4)cc3)cc(C(F)(F)F)c12	34.3*	3.0
Cc1cccc(CSC(=N)N)c1	-0.7	12.0
O=C(COC(=O)c1ccccc1NS(=O)(=O)c1ccc(Cl)cc1)NCc1ccccc1	5.1	28.0
CCOC(=O)N1CCC2(CC1)C(C#N)=C(N)OC1=C2C(=O)CCC1	-0.9	-8.8
COC(=O)C1=NN(C(=O)c2cccc(Br)c2)C(O)(c2ccc(Cl)cc2)C1 (stereo not given)	36.5*	·
